Measured values published in PubChem BioAssay AID1159580 (chemical genetic matrix, 2015).
The whole screen tested about 5,500 compounds, of which about 2,000 (36%) were called active. Roughly 18% stayed inconclusive and do not appear here. No stated cut-off is given here; in the data, active means normalized growth mostly below about 0.91 (no sharp cut-off); inconclusive means no clear call, values can overlap the other calls; inactive means mostly above about 0.92. This is one part of the list.

Test: chemical genetic growth profiling, strain panel (AID 1159580);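 further: tested at 20 µM; growth read once vehicle control cultures reached saturation at 30 °C; 1 = growth at the plate median or of vehicle wells; lower values mean less growth of the strain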
Conditions: S. cerevisiae deletion strains, growth OD
[1] = locus YGR078C, strain PAC10, active compounds read low
[2] = locus YJR075W, strain HOC1, active compounds read low
[3] = locus YMR263W, strain SAP30, active compounds read low
[4] = locus YNL128W, strain TEP1, active compounds read low
[5] = locus YNL153C, strain GIM3, active compounds read low
[6] = locus YNL322C, strain KRE1, active compounds read low
[7] = locus YPL055C, strain LGE1, active compounds read low
[8] = locus YPL241C, strain CIN2, active compounds read low

Measured: normalized growth

Cn1cc(C(F)(F)F)nc1-c1ccc(OCC(O)CNCCOc2ccc(O)c(C(N)=O)c2)cc1 (configuration not stated)
inactive: locus YAL040C, strain CLN3, active compounds read low 0.996 | locus YCL061C, strain MRC1 (second series), active compounds read low 1 | locus YDR363W, strain ESC2, active compounds read low 1.01 | locus YER002W, strain NOP16, active compounds read low 1.04 | [1] 1.01 | [2] 1 | [3] 1.01 | [4] 1.02 | [5] 1.01 | locus YNL175C, strain NOP13, active compounds read low 1.05 | locus YNL197C, strain WHI3, active compounds read low 1.03 | locus YNL224C, strain SQS1, active compounds read low 1.04 | [6] 1.03 | locus YOR083W, strain WHI5 (second series), active compounds read low 0.987 | [7] 1.01 | [8] 1

CC(C)(C)c1ccc(CSc2nc(N)cc(=O)[nH]2)cc1
inactive: locus YAL013W, strain DEP1, active compounds read low 0.993 | locus YBR229C, strain ROT2, active compounds read low 1.02 | locus YCL061C, strain MRC1, active compounds read low 0.998 | locus YDL101C, strain DUN1, active compounds read low 0.981 | locus YDL134C, strain PPH21, active compounds read low 1.01 | locus YDR150W, strain NUM1, active compounds read low 0.949 | locus YEL061C, strain CIN8, active compounds read low 0.995 | [1] 1 | locus YGR229C, strain SMI1, active compounds read low 1.01 | locus YHR030C, strain SLT2, active compounds read low 0.988 | locus YHR087W, strain rtc3, active compounds read low 0.993 | locus YJL187C, strain SWE1, active compounds read low 0.985 | locus YJR043C, strain POL32, active compounds read low 1.01 | [2] 1.01 | locus YKL190W, strain CNB1, active compounds read low 1.02 | locus YLR039C, strain RIC1, active compounds read low 1.02 | locus YLR058C, strain SHM2 (second series), active compounds read low 1.01 | locus YLR085C, strain ARP6, active compounds read low 0.898 | locus YLR262C, strain YPT6, active compounds read low 1.09 | locus YML094W, strain GIM5, active compounds read low 0.975 | locus YMR219W, strain ESC1, active compounds read low 1 | [3] 1.01 | locus YMR307W, strain GAS1, active compounds read low 0.855 | [4] 1.01 | [5] 1.01 | locus YNL298W, strain CLA4 (second series), active compounds read low 1.01 | [6] 1 | locus YNR030W, strain Alg12, active compounds read low 1.01 | [7] 0.862 | [8] 0.972 | locus YPR135W, strain CTF4, active compounds read low 0.949
